This passage reports composite z-score and z-score results from PubChem BioAssay.

Assay [1] deals with Plasmodium falciparum Sir2 (PF13_0152, Sir2A). Put plainly: Plasmodium falciparum Sir2A binding compounds – biochemical, small-molecule microarray, 635 nm fluorescence, primary screen (AID 1098).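 Note: score merges spot fluorescence intensity with its signal-to-noise ratio.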 Conditions: fluorescence 635 nm, higher = more signal.
A short description of assay [2]: probe aDKK1 binding to arrayed compounds – biochemical, biotinylated probe, 635/667 nm fluorescence, primary screen (AID 1099).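 Note: score merges 667nm spot fluorescence with signal to noise across triplicate slides.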 Conditions: small-molecule microarray, higher = more signal.
A short description of assay [3]: probe aCHRDL2 binding to arrayed compounds – biochemical, biotinylated probe, 635/667 nm fluorescence, primary screen (AID 1100). The following applies: small-molecule microarray, higher = more signal.
Assay [4] is described as follows: change in splice reporter luminescence, either direction, cell-based, HEK293, spliceosome inhibition project, primary screen (AID 1101).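 Note: HEK293 cells carrying a splicing-competent luciferase reporter gene; test concentration not given here.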 Conditions: HEK293 splicing luciferase reporter, 24 h, higher = more signal, called active from +8 up or from −8 down. For orientation: In a reporter assay the amount or activity of a reporter protein is the signal.
The target in assay [5] is Fibroblast growth factor 10 (Homo sapiens) (UniProt O15520). The experiment in a line: compounds binding fibroblast growth factor 10 – biochemical, small-molecule microarray, 635 nm fluorescence, primary screen (AID 1102). The following applies: FGF10 binding, fluorescence 635 nm, higher = more signal.
Fibroblast growth factor 10 (Homo sapiens), sequence (O15520 whole entry, looked up): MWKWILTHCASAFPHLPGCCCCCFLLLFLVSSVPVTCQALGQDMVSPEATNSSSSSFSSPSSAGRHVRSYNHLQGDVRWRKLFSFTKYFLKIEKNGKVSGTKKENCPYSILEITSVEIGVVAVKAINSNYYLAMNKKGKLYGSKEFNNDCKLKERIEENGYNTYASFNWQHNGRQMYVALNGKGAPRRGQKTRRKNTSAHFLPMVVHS
Assay [6] has as its system glycogen synthase kinase-3 (GSK3A per assay name; protocol says GSK3B). Put plainly: compounds binding glycogen synthase kinase-3 – biochemical, small-molecule microarray, 635 nm fluorescence, GSK3A, primary screen (AID 1103). Note: the record names both GSK3A and GSK3B. The following applies: fluorescence 635 nm, higher = more signal.
Assay [7] has as its target Epidermal growth factor receptor (Homo sapiens) (UniProt P00533). The experiment in a line: compounds binding epidermal growth factor receptor – biochemical, small-molecule microarray, 635 nm fluorescence, primary screen (AID 1104).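 Note: score merges 667 nm emission intensity with spot signal to noise over triplicate slides.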 The following applies: EGFR binding, higher = more signal.
Assay [8] deals with Follistatin-related protein 3 (Homo sapiens) (UniProt O95633). Put plainly: compounds binding follistatin-related protein 3 – biochemical, small-molecule microarray, 635 nm fluorescence, primary screen (AID 1105).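 Note: score merges emission near 667 nm and signal to noise per printed spot across three slides.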 The following applies: FSTL3 binding, higher = more signal.
Follistatin-related protein 3 (Homo sapiens), sequence (O95633 whole entry, looked up): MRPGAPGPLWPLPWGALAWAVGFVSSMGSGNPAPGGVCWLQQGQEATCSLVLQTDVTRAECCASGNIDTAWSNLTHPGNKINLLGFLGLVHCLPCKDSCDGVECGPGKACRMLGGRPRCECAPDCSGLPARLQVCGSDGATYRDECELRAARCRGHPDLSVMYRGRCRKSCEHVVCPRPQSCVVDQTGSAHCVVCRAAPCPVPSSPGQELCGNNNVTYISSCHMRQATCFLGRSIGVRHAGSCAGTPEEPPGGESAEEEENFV
Assay [9] deals with Dickkopf-related protein 1 (Homo sapiens) (UniProt O94907). Put plainly: small molecules binding DKK1 protein – biochemical, small-molecule microarray, 635 nm fluorescence scan, primary screen (AID 1106).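 Note: score merges emission near 667 nm with signal to noise over three replicate slides.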 Conditions: higher = more signal.
Dickkopf-related protein 1 (Homo sapiens), sequence (O94907 whole entry, looked up): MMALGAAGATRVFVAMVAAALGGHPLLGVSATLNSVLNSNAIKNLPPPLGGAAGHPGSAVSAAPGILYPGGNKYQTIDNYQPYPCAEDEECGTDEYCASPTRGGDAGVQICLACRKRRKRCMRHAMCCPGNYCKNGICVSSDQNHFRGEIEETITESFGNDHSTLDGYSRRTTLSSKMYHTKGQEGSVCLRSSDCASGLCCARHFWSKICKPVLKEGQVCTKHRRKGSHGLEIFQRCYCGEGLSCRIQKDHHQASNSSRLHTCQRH
Assay [10] relates to Inhibin beta A chain (activin A). The experiment in a line: small molecules binding activin A – biochemical, small-molecule microarray, 635 nm fluorescence scan, primary screen (AID 1107).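 Note: mouse activin A protein probed at 4.33 µg/mL on printed slides; score merges bound-protein fluorescence near 667 nm with spot signal-to-noise.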 The following applies: INHBA, higher = more signal.
Assay [11] concerns Human papillomavirus type 1a protein E7 (residues 44-93). Put plainly: small molecules binding HPV E7 44-93 – biochemical, small-molecule microarray, residues 44-93, 635 nm fluorescence, primary screen (AID 1108).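 Note: E7 fragment applied at 1 µg/mL in TBST for 1 h at 4 C; score combines spot fluorescence with its signal to noise ratio.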 Conditions: fluorescence 635 nm, higher = more signal.
Assay [12] in a line: hepatitis C replication reporter changes, two-sided – Huh7 cells, luciferase reporter, HCV replication inhibitor project, primary screen (AID 1109).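 Note: huh7 hepatoma cells harbouring a luciferase neomycin HCV replicon reporter; luciferase luminescence as measure of HCV replicon replication; test concentration not given here.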 The following applies: Huh7 HCV replicon luciferase reporter, 48 h; higher = more signal.
Assay [13] addresses Left-right determination factor 2 (Homo sapiens) (UniProt O00292). The experiment in a line: small molecules binding LEFTY2 protein – biochemical, small-molecule microarray, 635 nm fluorescence scan, primary screen (AID 1110). The following applies: higher = more signal.
The target of assay [14] is Calmodulin-1 (Homo sapiens) (UniProt P0DP23). The experiment in a line: small molecules binding calmodulin-1 with EGTA – biochemical, small-molecule microarray, Cy5-labelled CALM1, profiling panel (AID 1111).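 Note: labelled calmodulin applied in Tris saline Tween buffer holding calcium plus EGTA and DTT.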 Conditions: Cy5-CALM1 binding fluorescence, higher = more signal.
For assay [15] the target is unchanged. Put plainly: small molecules binding Ca-loaded calmodulin-1 – biochemical, small-molecule microarray, Cy5-labelled CALM1, plus calcium, artefact control for SMM control-protein annotation, profiling panel (AID 1112).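 Note: score merges spot fluorescence with signal to noise from triplicate slides.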 The following applies: Cy5-CALM1 binding fluorescence, higher = more signal.
Assay [16] in a line: probe aWnt5a binding to arrayed compounds – biochemical, biotinylated probe, 635/667 nm fluorescence, primary screen (AID 1113).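 Note: score merges 667 nm fluorescence intensity with signal-to-noise per printed feature.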 The following applies: small-molecule microarray, higher = more signal.
The nature of assay [17]: probe aShh binding to arrayed compounds – biochemical, biotinylated probe, 635/667 nm fluorescence, primary screen (AID 1114).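 Note: probe is biotin-labelled aShh protein from a stem cell growth factor screen; measures binding of labelled protein to compounds printed on the slide; score merges feature fluorescence at 667 nm with signal-to-noise.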 Conditions: small-molecule microarray, higher = more signal.
A short description of assay [18]: probe aNog binding to arrayed compounds – biochemical, biotinylated probe, 635/667 nm fluorescence, primary screen (AID 1115).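 Note: probe is biotinylated aNog protein used at 0.15 µg/mL for 1 h at 4 C; z-score combines 667 nm fluorescence of each spot with its signal to noise.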 Conditions: small-molecule microarray, higher = more signal.
Assay [19] addresses Torsin-1A-interacting protein 1 (Homo sapiens) (UniProt Q5JTV8). Put plainly: compound microarray binding of lysate hLAP1 – cell lysate, small-molecule microarray, COS7 lysate, 635/667 nm fluorescence, primary screen (AID 1116). Conditions: 635 nm fluorescence, higher = more signal.
For assay [20], the target named is Alpha-bungarotoxin (Bungarus multicinctus) (UniProt P60615). Put plainly: compounds binding labelled alpha-BTX control protein – biochemical, small-molecule microarray, Alexa647 label, 635/667 nm fluorescence, artefact control for SMM control protein annotation, profiling panel (AID 1117). Conditions: alpha-BTX-A647 binding fluorescence, higher = more signal.
Alpha-bungarotoxin (Bungarus multicinctus), sequence (P60615 whole entry, looked up): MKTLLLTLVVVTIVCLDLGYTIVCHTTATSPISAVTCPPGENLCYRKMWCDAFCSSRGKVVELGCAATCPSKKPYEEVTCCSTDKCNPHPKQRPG

Calls of active or inactive are those of the source.

Torsin-1A-interacting protein 1 (Homo sapiens), sequence (Q5JTV8 whole entry, looked up): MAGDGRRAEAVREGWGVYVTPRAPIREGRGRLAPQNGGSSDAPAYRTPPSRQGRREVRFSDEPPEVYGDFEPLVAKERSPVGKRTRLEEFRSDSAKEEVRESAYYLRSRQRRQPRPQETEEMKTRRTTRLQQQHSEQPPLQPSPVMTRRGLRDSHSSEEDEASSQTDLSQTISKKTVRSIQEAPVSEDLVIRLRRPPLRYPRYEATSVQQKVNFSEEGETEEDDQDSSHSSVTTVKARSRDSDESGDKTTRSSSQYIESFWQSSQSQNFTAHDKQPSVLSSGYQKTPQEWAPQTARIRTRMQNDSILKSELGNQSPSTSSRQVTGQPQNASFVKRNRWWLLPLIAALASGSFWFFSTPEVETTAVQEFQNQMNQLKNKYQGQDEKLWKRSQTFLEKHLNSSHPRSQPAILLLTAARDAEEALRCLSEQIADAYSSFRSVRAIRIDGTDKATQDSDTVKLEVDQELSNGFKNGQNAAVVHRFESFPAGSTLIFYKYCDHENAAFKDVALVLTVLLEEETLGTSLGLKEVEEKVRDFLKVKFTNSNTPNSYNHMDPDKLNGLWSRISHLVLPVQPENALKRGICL
Left-right determination factor 2 (Homo sapiens), sequence (O00292 whole entry, looked up): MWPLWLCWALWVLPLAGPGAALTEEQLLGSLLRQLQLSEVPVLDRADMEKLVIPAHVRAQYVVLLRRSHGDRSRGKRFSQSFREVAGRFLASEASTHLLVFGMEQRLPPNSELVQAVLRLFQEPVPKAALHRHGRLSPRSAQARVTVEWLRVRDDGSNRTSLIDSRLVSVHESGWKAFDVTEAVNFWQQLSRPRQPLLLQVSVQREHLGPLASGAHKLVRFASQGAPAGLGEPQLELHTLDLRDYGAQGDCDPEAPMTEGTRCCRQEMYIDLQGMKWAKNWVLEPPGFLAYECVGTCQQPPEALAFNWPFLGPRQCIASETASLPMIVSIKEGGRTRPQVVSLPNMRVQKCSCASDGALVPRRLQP
Epidermal growth factor receptor (Homo sapiens), sequence (P00533 whole entry, looked up): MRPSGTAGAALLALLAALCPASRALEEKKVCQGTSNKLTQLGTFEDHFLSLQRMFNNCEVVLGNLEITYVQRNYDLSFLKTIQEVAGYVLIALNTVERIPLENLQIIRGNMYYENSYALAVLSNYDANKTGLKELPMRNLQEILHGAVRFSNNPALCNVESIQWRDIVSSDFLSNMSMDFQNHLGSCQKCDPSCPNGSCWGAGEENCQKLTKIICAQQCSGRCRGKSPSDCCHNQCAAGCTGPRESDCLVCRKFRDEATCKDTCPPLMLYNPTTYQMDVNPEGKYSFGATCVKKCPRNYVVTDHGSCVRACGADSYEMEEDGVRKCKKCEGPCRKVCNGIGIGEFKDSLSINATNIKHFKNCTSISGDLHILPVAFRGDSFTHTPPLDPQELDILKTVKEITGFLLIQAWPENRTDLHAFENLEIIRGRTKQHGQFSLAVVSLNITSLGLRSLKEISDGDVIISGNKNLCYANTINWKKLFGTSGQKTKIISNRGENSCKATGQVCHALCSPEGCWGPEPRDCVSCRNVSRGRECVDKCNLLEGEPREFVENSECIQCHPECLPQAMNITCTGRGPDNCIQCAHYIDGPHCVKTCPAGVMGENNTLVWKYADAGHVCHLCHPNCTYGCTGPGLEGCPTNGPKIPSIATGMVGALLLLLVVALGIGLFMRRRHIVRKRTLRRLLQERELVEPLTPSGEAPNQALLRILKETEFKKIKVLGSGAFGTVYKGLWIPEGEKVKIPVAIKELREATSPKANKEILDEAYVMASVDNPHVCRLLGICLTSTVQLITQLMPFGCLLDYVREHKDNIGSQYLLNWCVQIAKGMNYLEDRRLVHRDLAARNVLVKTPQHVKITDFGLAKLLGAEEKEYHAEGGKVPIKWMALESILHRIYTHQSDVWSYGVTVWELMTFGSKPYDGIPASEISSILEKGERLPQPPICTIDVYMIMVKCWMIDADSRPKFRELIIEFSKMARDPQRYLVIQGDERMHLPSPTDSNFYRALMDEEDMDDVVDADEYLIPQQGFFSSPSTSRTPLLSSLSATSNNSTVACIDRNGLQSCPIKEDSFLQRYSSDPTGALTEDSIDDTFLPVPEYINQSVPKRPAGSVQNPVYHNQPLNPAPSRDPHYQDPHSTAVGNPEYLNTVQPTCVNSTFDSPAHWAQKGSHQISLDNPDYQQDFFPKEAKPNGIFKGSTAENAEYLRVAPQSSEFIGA

As to `C[C@@H]1CCC2C(=O)N(Cc3ccccc3)C[C@@H](O)CN2[C@H]1c1ccc(Br)cc1` (stereo not given in full), the composite z-score is 0.892 in assay [1]; -0.276 in [2]; -0.441 in assay [3]; 0.91 in [5]; 0.104 in assay [6]; -0.0897 in assay [7]. Besides, the composite z-score in assay [8] was 0.078; in assay [9], 0.228; in assay [10], 0.203; in assay [11], 0.671; in assay [13], 0.149; in [14], 0.102. Besides, the composite z-score in [15] was -0.28; in [16] it was -0.169; in assay [17], -0.138; in assay [18] it was -0.0675; in [19] it was 0.199; in assay [20] it was 0.0711. In addition, the z-score in assay [4] is -1.89 (inactive); in assay [12], 0.344.

In the case of `CC(C)CON=C1C[C@@H](O)[C@@H](O)[C@@H]2[C@@H]3C(=O)N(C[C@@H]4CCCO4)C(=O)[C@@H]3CC[C@H]12`, the composite z-score in assay [1] was 0.651; in assay [2], -0.273; in [3], -0.356; in assay [5], 0.505; in assay [6], 0.33; in [7], 0.265. Also, the composite z-score in assay [8] is 0.417; in assay [9], 0.24; in assay [10], 0.07; in [11] it was 0.595; in [13], 0.781; in assay [14] it was 0.0832. For the same compound, the composite z-score in assay [15] was 0.0249; in assay [16] it was -0.178; in assay [17], -0.345; in assay [18], -0.074; in [19] it was 0.241; in [20], 0.0141. The z-score was 0.132 (inactive) in assay [4] and 0.392 in [12].

For `CC(C)=CCCC(C)=CCON=C1[C@H]2CCn3c(=O)n(C)c(=O)n3[C@H]2[C@H](O)[C@@H]2O[C@H]12`, the composite z-score is 0.819 in assay [1]; -0.317 in [2]; -0.378 in [3]; 0.868 in assay [5]; 1.26 in assay [6]; 0.779 in assay [7]. Further, the composite z-score in assay [8] is 1.05; in [9] it was 0.921; in assay [10], 0.832; in assay [11], 1.32; in assay [13], 0.692; in [14], -0.257. Further, the composite z-score in [15] is -0.845; in assay [16] it was 0.188; in [17], 0.131; in assay [18] it was -0.0146; in assay [19] it was 1.2; in assay [20], -0.0134. Also, the figures for the z-score in assay [4] and in assay [12] were 0.709 (inactive) and -0.621, respectively.

Turning to `O=C1[C@H]2[C@H]3[C@H](O)[C@H](O)CC(=NO[C@@H]4O[C@H](CO)[C@@H](O)[C@H](O)[C@H]4O)[C@H]3CC[C@H]2C(=O)N1Cc1ccc2c(c1)OCO2`, the composite z-score in [1] is 0.381; in [2], 0.215; in assay [3] it was 0.821; in [5], -0.0585; in assay [6], -0.417; in assay [7], -0.678. Also, the composite z-score in assay [8] was -0.387; in [9], -0.899; in [10], -0.401; in [11] it was 1.44; in assay [13], -0.515; in [14], -0.603. The composite z-score is -0.329 in [15]; -0.115 in assay [16]; -0.397 in assay [17]; 0.0327 in assay [18]; 0.441 in assay [19]; 1.02 in assay [20]. Further, the z-score in [4] is -0.0194 (inactive); in assay [12] it was -0.594.

As to `CS(=O)(=O)CCOC(=O)C1=CC(CCCO)=CC(c2cccs2)N(Cc2cccc(OC(F)(F)F)c2)C=C1C(=O)OCCS(C)(=O)=O` (stereo not given), the composite z-score in assay [1] was 0.811; in assay [2], 0.674; in assay [3] it was 0.742; in [5] it was 0.739; in [6] it was 0.873; in assay [7] it was -0.37. Moreover, the composite z-score in assay [8] was 0.14; in assay [9] it was -0.06; in [10], 0.915; in assay [11], 0.729; in assay [13], -0.224; in assay [14], 2.31. The composite z-score in assay [15] is 1.36; in assay [16], 0.055; in assay [17] it was 0.261; in assay [18], -0.0554; in assay [19], 1.88; in [20] it was 1.6. In addition, the values for the z-score in [4] and in assay [12] were 0.538 (inactive) and -2.77, respectively.

For `COCC1=C2[C@@H](CCc3ccccc3)OB(O)C[C@@H]2n2c(=O)n(-c3ccccc3)c(=O)n2C1`, the composite z-score in [1] was 0.48; in assay [2] it was -0.32; in [3], -0.448; in assay [5], 0.511; in [6], -0.114; in [7] it was 0.492. In addition, the composite z-score in assay [8] is 0.444; in assay [9] it was 0.374; in [10], 0.632; in [11], -0.289; in assay [13], 0.26; in assay [14], -0.455. Further, the composite z-score in assay [15] was -0.438; in [16], -0.158; in assay [17], -0.304; in [18], -0.213; in [19] it was 0.152; in [20], -0.148. Also, the figures for the z-score in assay [4] and in assay [12] were 0.184 (inactive) and 0.332, respectively.
